# Compound activity from PubChem.
# An excerpt weighted towards active compounds, which were near 1.2% of everything screened.
# Avidin fluor – avidin bead compound fluorescence profile. Avidin beads, compound fluorescence 488/530 nm, flow cytometry; stronger effect = higher value. fluorescence (KMESF) at 10 µM. 220,000 tested, 0.38% active. AID 1775; in the data active = fluorescence above about 47
# RGS4-Gao reg – modulates binding of RGS4 to human Galphao. Multiplexed bead flow cytometry; actives lie on both sides. 220,000 tested, 0.33% active. binding response (% of control), % at 10 µM. P09471; in the data active = binding response below about 49% or above about 150%; inactive = in between;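 note: fluorescent Galphao activated with aluminum fluoride binding bead-coupled RGS4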
# Target sequence (P09471 whole entry, looked up): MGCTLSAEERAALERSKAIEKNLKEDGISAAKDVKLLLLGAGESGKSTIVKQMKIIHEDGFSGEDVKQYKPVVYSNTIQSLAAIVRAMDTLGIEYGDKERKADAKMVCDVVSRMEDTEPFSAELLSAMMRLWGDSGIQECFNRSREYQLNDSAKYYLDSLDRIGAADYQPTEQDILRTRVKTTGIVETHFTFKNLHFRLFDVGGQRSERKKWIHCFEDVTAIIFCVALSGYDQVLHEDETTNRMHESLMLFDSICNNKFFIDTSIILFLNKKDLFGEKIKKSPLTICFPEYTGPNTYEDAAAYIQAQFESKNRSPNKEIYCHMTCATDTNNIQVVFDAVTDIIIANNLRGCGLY
# GSH fluor – GSH bead compound fluorescence profile. GSH beads flow cytometry, compound fluorescence 488/530 nm; stronger effect = higher value. fluorescence (KMESF) at 10 µM. 190,000 tested, 0.25% active. AID 1776; in the data active = fluorescence above about 89;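 note: glutathione beads carrying GST-tagged Bcl family fusion proteins plus one bare bead set; values are compound well signal with DMSO vehicle wells as background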
# RGS16-Gao – regulators of human RGS16-Galphao interaction; O15492+P09471; bead-based flow cytometry RGS16-Galphao binding, fluorescence; actives lie on both sides; binding response (% of control), % at 10 µM; 220,000 tested, 0.38% active;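 note: Galphao activated by GDP with aluminum fluoride before binding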
# Target sequence (O15492 whole entry, looked up): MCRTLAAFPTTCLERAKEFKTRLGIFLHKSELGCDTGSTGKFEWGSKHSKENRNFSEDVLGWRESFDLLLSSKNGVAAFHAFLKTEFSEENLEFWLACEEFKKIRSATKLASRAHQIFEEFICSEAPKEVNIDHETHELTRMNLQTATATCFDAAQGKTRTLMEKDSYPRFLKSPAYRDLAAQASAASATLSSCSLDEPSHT
# Target sequence (P09471 whole entry, looked up): as the sequence (P09471 whole entry, looked up) above
# RGS8-Gao reg – regulators of human RGS8-Galphao interaction. multiplexed bead flow cytometry, RGS8-Galphao binding; actives lie on both sides. response (percent of control binding), % at 10 µM. AID 1423. 220,000 tested, 0.34% active; in the data active = response below about 60% or above about 140%; inactive = in between;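 note: Galphao activated as the GDP aluminium fluoride complex binding bead-coupled RGS8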
# RGS7-Gao reg – modulates binding of RGS7 to human Galphao; P09471; Multiplexed bead flow cytometry; actives lie on both sides; binding response (% of control), % at 10 µM; 220,000 tested, 0.35% active; AID 1439; in the data active = binding response below about 49% or above about 150%; inconclusive = no clear call, values can overlap the other calls; inactive = in between;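 note: fluorescent Galphao held in activated GDP-AlF4 state binding bead-coupled RGS7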
# RGS-Gao – modulates binding between human RGS4 and Galphao; shares compounds with RGS16-Gao; multiplexed bead flow cytometry, RGS–Galpha-o binding; RGS4–Galpha-o binding response, % at 10 µM; 1,600 tested, 99% active; AID 1504;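 note: fluorescently labeled Galpha-o bound to GDP with aluminium fluoride binding biotinylated RGS beads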
# Biotin-avidin – biotin-avidin bead binding disruption counter-screen; shares compounds with RGS16-Gao; streptavidin beads, fluorescein-biotin binding, flow cytometry; inhibition, % at 10 µM; 1,700 tested, under 10 active;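 active = inhibition above 50%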;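 note: median green fluorescence of gated singlet beads compared with DMSO control wells; 0% = DMSO wells and 100% = complete loss of bead fluorescence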
# RGS8-Gao confirm – confirmation of regulators of human RGS8-Galphao interaction. shares compounds with RGS16-Gao. bead-based flow cytometry RGS8-Galphao binding, fluorescence; actives lie on both sides. 1,700 tested, 3% active. binding response (% of control), % at 10 µM; in the data active = binding response below about 72% or above about 130%; inactive = in between;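 note: Galphao activated as GDP AlF4 complex before binding bead RGS8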
# RGS7-Gao single – confirmation of regulators of human RGS7-Galphao interaction; shares compounds with RGS16-Gao; bead-based flow cytometry RGS7-Galphao binding; actives lie on both sides; response (percent of control binding), % at 10 µM; 1,700 tested, 7.8% active; in the data active = response below about 75% or above about 130%; inactive = in between;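 note: fluorescent Galphao activated with GDP and aluminum fluoride binding bead-coupled RGS7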
# RGS16-Gao single – confirmation of regulators of human RGS16-Galphao interaction; 1,700 tested, 4% active; shares compounds with RGS16-Gao; response (% of control binding), % at 10 µM; AID 1838; bead-based flow cytometry, RGS16-Galphao binding; actives lie on both sides; in the data active = response below about 74% or above about 130%; inactive = in between;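 note: Galphao activated as the GDP aluminium fluoride complex binding bead-coupled RGS16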
# RGS4-Gao single – RGS4-Galphao interaction regulation, single point confirmation. RGS4-Galphao binding, multiplexed bead flow cytometry; actives lie on both sides. binding response (% of control), % at 10 µM. AID 1840. 1,700 tested, 4% active. shares compounds with RGS16-Gao; in the data active = binding response below about 74% or above about 130%; inactive = in between
# RGS19-Gao conf – RGS19-Galphao interaction regulation, single point confirmation. shares compounds with RGS16-Gao. bead-based flow cytometry RGS19-Galphao binding; actives lie on both sides. response (percent of control binding), % at 10 µM. 1,700 tested, 5% active; in the data active = response below about 50% or above about 160%; inactive = in between;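 note: 100% = no compound control and 0% = blank background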
# * hit, by the source's call; ? = inconclusive; / = not tested or not shown; + = active, no number; [ ] = another dose, or the depositor's remark. Unless noted, the rule behind the calls is not given here.
SMILES,Avidin fluor,RGS4-Gao reg,GSH fluor,RGS16-Gao,RGS8-Gao reg,RGS7-Gao reg,Biotin-avidin,RGS8-Gao confirm,RGS7-Gao single,RGS16-Gao single,RGS4-Gao single,RGS19-Gao conf,others
CCc1nnc(NC(=O)c2ccncc2)s1,10,86,8,91,93,93,/,/,/,/,/,/,
O=C(O)CCNC(=O)C12CC3CC(CC(C3)C1)C2,11,96,15,102,99,100,/,/,/,/,/,/,
O=C(NC1CCC(O)CC1)c1ccc(-c2ccc([N+](=O)[O-])cc2)o1 (stereo not given),8,104,/,106,102,?,/,/,/,/,/,/,
COc1ccc(-n2c(N)c(C(=O)Nc3c(C)n(C)n(-c4ccccc4)c3=O)c3nc4ccccc4nc32)cc1,116*,315*[activator],/,288*[activator],141*[activator],?,0,102,105,101,102,100,
C/C(Cc1nnn(-c2cc(C)on2)n1)=N\O,10,94,/,96,97,?,/,/,/,/,/,/,
COc1ccc(C(=O)CC(=O)C(=O)NCCc2cccc(C)c2)cc1,12,102,6,111,101,98,/,/,/,/,/,/,
Cc1ccc(S(=O)(=O)N2CCC(C(=O)N3CCC[C@H]3C(=O)NC3CCS(=O)(=O)C3)CC2)cc1 (stereo not given in full),15,85,11,-65*,79,90,0,101,98,98,99,112,RGS-Gao=85*
COc1cc2c(cc1OC)C(C1C(=O)CC(C)(C)CC1=O)N(C(=O)CCl)CC2 (stereo not given),7,90,7,17*,74,92,0,99,99,101,100,103,RGS-Gao=90*
CC(=O)N1CCCN(Cc2cn(-c3cccc(C)c3)nc2-c2cccc(F)c2)CC1,8,94,/,88,96,?,/,/,/,/,/,/,
COc1ccc(OCC(O)CNC(=O)Nc2cccc3ccccc23)cc1 (stereo not given),7,100,/,100,101,?,/,/,/,/,/,/,
COC(=O)c1sc(-c2ccc(Cl)cc2)cc1N,3,104,/,100,101,?,/,/,/,/,/,/,
CCOc1ccc2ncc(C(=O)c3ccc(OC)cc3)c(N3CCN(CC)CC3)c2c1,50*,359*[activator],129*,284*[activator],123,309*[activator],1,102,102,103,103,74,
Cc1cc(=O)oc2cc(Oc3ncccc3[N+](=O)[O-])ccc12,10,94,11,98,98,88,/,/,/,/,/,/,
CC(=O)Nc1ccc(Nc2ccc(N3C(=O)CCCC3=O)cc2[N+](=O)[O-])cc1,0,46*,6,33,53*,47*,-3,105,103,107,103,94,
Cc1cccc(C(=O)N2CCN(c3ccc(N4CCOCC4)nn3)CC2)c1,2,29*,/,22*,37*,?,-1,111,118,112,115,107,
CCN(CC)C(=O)CSc1nc(O)cc(=O)n1C,11,102,15,99,103,103,/,/,/,/,/,/,
O=C(N1CCN(Cc2ccccc2)CC1)C12CC3CC(CC(C3)C1)C2,/,/,18,/,/,/,2,100,101,103,104,101,
CCOC(=O)c1ccc[n+](CC(=O)c2ccccc2)c1,4,115,14,14,54*,113,0,100,100,102,99,99,RGS-Gao=115*
CCC(Oc1cc(Cl)ccc1Cl)C(=O)NNC(=O)CCC(=O)O (stereo not given),1,80,11,13*,60,81,0,98,104,100,101,85,RGS-Gao=80*
COc1ccc2[nH]c(=O)c(COC(=O)c3cccs3)cc2c1,-2,21*,10,14,22*,20*,-2,101,92,98,101,84,
COc1cc(S(=O)(=O)Nc2cccc(C)c2)ccc1NC(=O)c1cccnc1,24,107,6,109,104,115,/,/,/,/,/,/,
Cc1cc(C)cc(N(C(=O)Cc2cccs2)C(C(=O)NC2CCCC2)c2ccc(C)o2)c1 (stereo not given),/,/,17,/,/,/,-1,96,92,93,93,81,
Cc1ccc(NC(=O)c2cccc(OCc3c(C)noc3C)c2)cc1,8,100,10,103,103,99,/,/,/,/,/,/,
CCCC(N)CCCCCC(=O)O (stereo not given),14,129,25,333*[activator],123,120,-2,99,98,98,101,93,RGS-Gao=129*
Cc1ccc2nc(N(CCCN(C)C)C(=O)c3ccco3)sc2c1,252*,+[activator],232*,+[activator],237*[activator],+[activator],0,101,93,100,98,101,
SMILES,Avidin fluor,RGS4-Gao reg,GSH fluor,RGS16-Gao,RGS8-Gao reg,RGS7-Gao reg,Biotin-avidin,RGS8-Gao confirm,RGS7-Gao single,RGS16-Gao single,RGS4-Gao single,RGS19-Gao conf,others
CCCc1cc(N2CCCC(C(=O)NCc3ccc4c(c3)OCO4)C2)n2ncnc2n1 (stereo not given),/,/,48,/,108,/,0,98,100,99,98,100,
NC1=NC(=O)CC(C(=O)Nc2cccc3ccccc23)S1 (stereo not given),25,107,10,121,115,109,/,/,/,/,/,/,
Cc1cc(/C=N/NC(=O)c2ccc(O)cc2)c(C)n1CC(C)C,3,96,/,95,98,?,/,/,/,/,/,/,
CC(NC(=O)Cc1cccc(C(F)(F)F)c1)c1ccc(F)cc1 (stereo not given),11,99,11,98,102,?,/,/,/,/,/,/,
CCN1C(=O)S/C(=C/c2cn(C)c3ccccc23)C1=O,12,101,4,100,98,98,/,/,/,/,/,/,
O=C(Cn1nc(-c2cccc([N+](=O)[O-])c2)c2ccccc2c1=O)NCC1CCCO1 (stereo not given),9,92,15,89,96,?,/,/,/,/,/,/,
CN=C(Nc1cccc(Cl)c1)SC1CC(=O)N(c2ccc(OC)cc2)C1=O (stereo not given),12,114,11,114,105,105,/,/,/,/,/,/,
CCCc1nnc(NS(=O)(=O)c2ccc(OC)cc2)s1,8,101,28,81,95,103,/,/,/,/,/,/,
